According to a collection of fitness landscapes (doi:10.1126/science.1257360):
Whole data set: some 140,000 sequences, median “enrichment ratio after two sorts for PhoP signalling” near 0, cut for the highest 2% near 11. The sample as a whole holds a higher share of the highest values than the screen did.

B1: PhoQ; a variant is named by its letters at X, in order, P23837 (parent)
chain: MKKLLRLFFPLSLRVRFLLATAAVVLVLSLAYGMVALIGYSVSFDKTTFRLLRGESNLFYTLAKWENNKLHVELPENIDKQSPTMTLIYDENGQLLWAQRDVPWLMKMIQPDWLKSNGFHEIEADVNDTSLLLSGDHSIQQQLQEVREDDDDAEMTHSVAVNVYPATSRMPKLTIVVVDTIPVELKSSYMVWSWFIYVLSANLLLVIPLLWVAAWWSLRPIEALAKEVRELEEHNRELLNPATTRELTSLVRNLNRLLKSERERYDKYRTTLTDLTHSLKTPLXXLQXXLRSLRSEKMSVSDAEPVMLEQISRISQQIGYYLHRASMRGGTLLSRELHPVAPLLDNLTSALNKVYQRKGVNISLDISPEISFVGEQNDFVEVMGNVLDNACKYCLEFVEISARQTDEHLYIVVEDDGPGIPLSKREVIFDRGQRVDTLRPGQGVGLAVAREITEQYEGKIVAGESMLGGARMEVIFGRQHSAPKDE

Variants of: B1
Assay: enrichment ratio after two sorts for PhoP signalling (ratio (wild type AVST 3.29)); higher = more functional
Settings: with PhoP (E. coli)

| Variant | enrichment ratio |
| --- | --- |
| DSTD | ≤ 0.25 |
| HLRM | ≤ 0.25 |
| IPWT | ≤ 0.25 |
| WPQK | ≤ 0.25 |
| TMAW | ≤ 0.25 |
| WDLT | ≤ 0.25 |
| GWGM | ≤ 0.25 |
| HMWI | ≤ 0.25 |
| PRFL | ≤ 0.25 |
| DFQL | ≤ 0.25 |
| AGMS | 3.53 |
| AGMG | ≤ 0.25 |
| AGMI | 16.4 |
| NSFT | ≤ 0.25 |
| YKQH | ≤ 0.25 |
| HDPL | ≤ 0.25 |
| MNIV | ≤ 0.25 |
| TNSV | 19.4 |
| ANSV | 7.03 |
| MNSV | 16.9 |
| MNSK | ≤ 0.25 |
| LNSV | ≤ 0.25 |
| QING | ≤ 0.25 |
| PDEL | ≤ 0.25 |
| TSHN | 0.659 |

| Variant | enrichment ratio |
| --- | --- |
| ENQD | ≤ 0.25 |
| TMTQ | 14.3 |
| HKTQ | ≤ 0.25 |
| LCTQ | ≤ 0.25 |
| NGTQ | ≤ 0.25 |
| NNTQ | ≤ 0.25 |
| MMTQ | ≤ 0.25 |
| KSTQ | ≤ 0.25 |
| TGTQ | 17.7 |
| TKTQ | 12.6 |
| TMLA | 2.72 |
| TSTQ | 16 |
| MKTQ | ≤ 0.25 |
| LGMC | ≤ 0.25 |
| NWTN | ≤ 0.25 |
| VCIS | 0.315 |
| QCCN | ≤ 0.25 |
| PNLQ | 1.01 |
| SPYC | ≤ 0.25 |
| YNMF | ≤ 0.25 |
| LKVT | ≤ 0.25 |
| SFHI | ≤ 0.25 |
| VLMY | ≤ 0.25 |
| EGRC | ≤ 0.25 |
| EQYD | ≤ 0.25 |

| Variant | enrichment ratio |
| --- | --- |
| TITQ | 12.5 |
| STTQ | 6.67 |
| TILA | 4.43 |
| KYTQ | ≤ 0.25 |
| NMTQ | ≤ 0.25 |
| SQTQ | 11.3 |
| SLTQ | 6.15 |
| SGTQ | 17.4 |
| SGTW | ≤ 0.25 |
| VCDC | ≤ 0.25 |
| KHCF | ≤ 0.25 |
| TKQF | ≤ 0.25 |
| VNQI | ≤ 0.25 |
| NAYE | ≤ 0.25 |
| FDYV | ≤ 0.25 |
| MAYI | 21.1 |
| MEYF | ≤ 0.25 |
| MAAY | ≤ 0.25 |
| MAYF | 16.5 |
| MAYV | 15.4 |
| MAYK | ≤ 0.25 |
| MEYE | ≤ 0.25 |
| MAYE | 33.3 |
| NAYV | ≤ 0.25 |
| FDYF | ≤ 0.25 |

| Variant | enrichment ratio |
| --- | --- |
| MGDQ | ≤ 0.25 |
| VFQR | ≤ 0.25 |
| GVSL | 5.42 |
| GQSH | ≤ 0.25 |
| YRWT | ≤ 0.25 |
| FKMN | ≤ 0.25 |
| IMAN | ≤ 0.25 |
| MAYN | 16.6 |
| MAYM | 9.25 |
| MAHI | 24.7 |
| KAYN | ≤ 0.25 |
| MAHF | 9.56 |
| MAHE | ≤ 0.25 |
| LMFI | ≤ 0.25 |
| VDKC | ≤ 0.25 |
| PFWD | 3.08 |
| SWFV | ≤ 0.25 |
| FCIG | ≤ 0.25 |
| HKMH | ≤ 0.25 |
| ATTH | 8.31 |
| AKMH | 12 |
| ATCH | ≤ 0.25 |
| ATMH | 12.3 |
| AIMH | 4.85 |
| QGLS | 3.82 |

| Variant | enrichment ratio |
| --- | --- |
| LDNH | ≤ 0.25 |
| NEIS | ≤ 0.25 |
| TEIS | 11.4 |
| TEIV | ≤ 0.25 |
| QEIS | ≤ 0.25 |
| MEIV | 6.05 |
| MEIS | 13.8 |
| FGMP | ≤ 0.25 |
| MYAF | ≤ 0.25 |
| NHMV | ≤ 0.25 |
| NEMS | ≤ 0.25 |
| NEMV | 14.8 |
| NEMD | ≤ 0.25 |
| THMI | 26.1 |
| THMV | 8.19 |
| NEMI | 29 |
| NHMI | ≤ 0.25 |
| SHMI | 5.85 |
| DIIV | ≤ 0.25 |
| DPWI | ≤ 0.25 |
| ARSS | 0.56 |
| QLGI | ≤ 0.25 |
| HQLC | ≤ 0.25 |
| HNDG | ≤ 0.25 |
| HGKL | ≤ 0.25 |

| Variant | enrichment ratio |
| --- | --- |
| YYLC | ≤ 0.25 |
| IILC | ≤ 0.25 |
| AILC | 7.86 |
| YTLC | 11.3 |
| MKLC | ≤ 0.25 |
| FTLC | 6.55 |
| SALC | 12 |
| HKLC | ≤ 0.25 |
| AYLC | 0.263 |
| ATLC | 13.2 |
| KQLC | ≤ 0.25 |
| TKLC | 19.8 |
| KVHY | ≤ 0.25 |
| RTKV | ≤ 0.25 |
| APDH | ≤ 0.25 |
| RGMG | ≤ 0.25 |
| SWLC | ≤ 0.25 |
| SGNS | ≤ 0.25 |
| STLC | 13.2 |
| KDLC | ≤ 0.25 |
| DFLC | ≤ 0.25 |
| ADLC | 3.37 |
| SCLC | 12.4 |
| TDLC | 11.7 |
| LWLC | ≤ 0.25 |

| Variant | enrichment ratio |
| --- | --- |
| SGLC | 20.7 |
| KYLC | ≤ 0.25 |
| SPLC | ≤ 0.25 |
| HWIF | ≤ 0.25 |
| MFWN | ≤ 0.25 |
| AMSS | 9.96 |
| WMWY | ≤ 0.25 |
| SNLC | 11.3 |
| SKKC | ≤ 0.25 |
| SKLC | 12.6 |
| SELC | 20.4 |
| LTLC | ≤ 0.25 |
| SLLC | 7.49 |
| SRLC | ≤ 0.25 |
| GTLC | 10 |
| SFLC | 4.52 |
| SKTC | 11.1 |
| TTLC | 14.4 |
| TPLC | ≤ 0.25 |
| VGMT | ≤ 0.25 |
| NFAS | ≤ 0.25 |
| AWLG | ≤ 0.25 |
| PRVI | ≤ 0.25 |
| THYW | ≤ 0.25 |
| ELGT | ≤ 0.25 |

| Variant | enrichment ratio |
| --- | --- |
| FGYD | ≤ 0.25 |
| EVSM | 7.73 |
| SNNY | 8.91 |
| SNNM | 13.1 |
| STNM | 11.4 |
| SNGS | 9.33 |
| SNRM | ≤ 0.25 |
| SNGD | ≤ 0.25 |
| SNGM | 15.3 |
| SNGY | 12.6 |
| SRGY | ≤ 0.25 |
| YTNM | ≤ 0.25 |
| SQNM | 1.65 |
| SLNM | ≤ 0.25 |
| RSCE | ≤ 0.25 |
| QIIS | ≤ 0.25 |
| TQLR | 2.23 |
| LNRD | 0.657 |
| EFTP | ≤ 0.25 |
| NIED | ≤ 0.25 |
| HGTL | 6.22 |
| SRCM | 9.77 |
| FDCM | ≤ 0.25 |
| MTCM | 12.2 |
| MTCK | ≤ 0.25 |

| Variant | enrichment ratio |
| --- | --- |
| SVCK | 9.8 |
| SECM | 38.2 |
| SDCM | 17.2 |
| SVCM | 14.2 |
| SYCM | ≤ 0.25 |
| SPCM | ≤ 0.25 |
| SVCE | 2.84 |
| MHCM | ≤ 0.25 |
| KPWY | ≤ 0.25 |
| TYSW | ≤ 0.25 |
| HHAG | ≤ 0.25 |
| IFAS | ≤ 0.25 |
| MQIG | ≤ 0.25 |
| LTCM | ≤ 0.25 |
| YTCM | 11.5 |
| WLCM | ≤ 0.25 |
| NTCM | ≤ 0.25 |
| RTCM | ≤ 0.25 |
| ITCM | 1 |
| PLCM | ≤ 0.25 |
| FTCM | 7.68 |
| STCM | 13.3 |
| YHCM | ≤ 0.25 |
| TTCM | 24.5 |
| SLCM | 16.9 |

| Variant | enrichment ratio |
| --- | --- |
| RMAR | ≤ 0.25 |
| LPWH | ≤ 0.25 |
| KMFP | ≤ 0.25 |
| IDIW | ≤ 0.25 |
| DRHH | ≤ 0.25 |
| ITAF | ≤ 0.25 |
| YANV | ≤ 0.25 |
| YATV | ≤ 0.25 |
| NAMN | ≤ 0.25 |
| KAMN | ≤ 0.25 |
| KATV | ≤ 0.25 |
| KANV | ≤ 0.25 |
| TAMN | 59.7 |
| TAVC | 1.35 |
| TANV | 17.9 |
| TATV | 13.6 |
| TAVG | ≤ 0.25 |
| TAMG | 17.2 |
| YFEP | ≤ 0.25 |
| NMRI | ≤ 0.25 |
| YHGP | ≤ 0.25 |
| TWHF | ≤ 0.25 |
| LTFD | ≤ 0.25 |
| HWNR | ≤ 0.25 |
| WEAV | ≤ 0.25 |

| Variant | enrichment ratio |
| --- | --- |
| KAMP | ≤ 0.25 |
| WWAY | ≤ 0.25 |
| LLHT | ≤ 0.25 |
| HMSL | ≤ 0.25 |
| PQVE | ≤ 0.25 |
| HHWE | ≤ 0.25 |
| TAGF | 13.2 |
| TAPV | ≤ 0.25 |
| TAVA | ≤ 0.25 |
| TAQS | 14.2 |
| YAGF | ≤ 0.25 |
| LQQS | ≤ 0.25 |
| IAGF | ≤ 0.25 |
| LQQF | ≤ 0.25 |
| TAQF | 14 |
| TAHF | 10.3 |
| TAMS | 7.61 |
| TAMV | 14.2 |
| KVFQ | ≤ 0.25 |
| TFVR | ≤ 0.25 |
| QGQK | ≤ 0.25 |
| PHIC | ≤ 0.25 |
| NSGR | ≤ 0.25 |
| SWSS | ≤ 0.25 |
| AQVW | ≤ 0.25 |

| Variant | enrichment ratio |
| --- | --- |
| THPY | ≤ 0.25 |
| TAAF | 18.4 |
| TAWV | 12.8 |
| YAMF | ≤ 0.25 |
| NAAF | ≤ 0.25 |
| TAVK | ≤ 0.25 |
| TAMF | 19.6 |
| KAAF | ≤ 0.25 |
| TAWI | 10.7 |
| IAMF | ≤ 0.25 |
| DPRG | ≤ 0.25 |
| GCCQ | 8.03 |
| NNVY | ≤ 0.25 |
| MPPF | ≤ 0.25 |
| QTGS | 0.628 |
| SDDV | 0.265 |
| WLTS | ≤ 0.25 |
| AVVG | 11.2 |
| AVDH | ≤ 0.25 |
| AVMG | 2.13 |
| AVSI | 13.1 |
| AVCA | 6.97 |
| AVTG | 11.3 |
| HSNG | ≤ 0.25 |
| ERPM | ≤ 0.25 |

| Variant | enrichment ratio |
| --- | --- |
| QHPH | ≤ 0.25 |
| LNHC | ≤ 0.25 |
| LVHC | 15 |
| QLDN | ≤ 0.25 |
| QLCK | ≤ 0.25 |
| TVDY | ≤ 0.25 |
| FVDN | ≤ 0.25 |
| QVDN | 11.3 |
| LPHC | ≤ 0.25 |
| QVDY | 11.3 |
| QVDS | 1.54 |
| QLWM | 12.6 |
| QLNM | ≤ 0.25 |
